According to ChEMBL document CHEMBL1157539, “Thousands of chemical starting points for antimalarial lead identification” (Nature, 2010):

Tests used:
Type in all cases: functional
Plasmodium falciparum [1] = assay: GSK_TCMDC: Inhibition of Plasmodium falciparum 3D7 in whole red blood cells, using parasite LDH activity as an index of growth. Test compounds present at 2uM
Plasmodium falciparum [2] = assay: GSK_TCMDC: Inhibition of Plasmodium falciparum Dd2 in whole red blood cells, using parasite LDH activity as an index of growth. Test compounds present at 2uM
HepG2 = assay: GSK_TCMDC: Percent inhibition of human HepG2 cell line. Test compounds present at 10uM.

Row | SMILES | Inhibition (Plasmodium falciparum [1]) | Inhibition (Plasmodium falciparum [2]) | Inhibition (HepG2)
1 | Cc1noc(-c2ccccc2)c1NC(=O)NC1CCN(CCCCCNC(=O)/C=C/c2ccc(Cl)c(Cl)c2)CC1 | 93% | 0% | 0%
2 | C=CCOc1ccccc1CNCC(O)c1cc(Br)cs1 (stereo not drawn) | 93% | 72% | 25%
3 | CC(C)(C)c1nn(-c2ccccc2)c2[nH]c(=O)c(CNC3CCCC3)cc12 | 100% | 70% | 7%
4 | CN(C)Cc1ccc(-c2cccc(NC(=O)c3ccc(Cl)cc3)c2)cc1.O=C(O)C(F)(F)F | 94% | 13% | 24%
5 | COc1cc(Br)ccc1N1CCN(CCCCNC(=O)c2ccc(NC(=O)c3ccc(Cl)cc3)cc2)CC1.Cl | 96% | 33% | 55%
6 | Cc1cc2nc(-c3ccc(/C=C/C(=O)NCc4ccc(Cl)c(Cl)c4)cc3)[nH]c2cc1C | 98% | 83% | 32%
7 | O=C(NCC1CCC(C(=O)NC2CCCc3ccccc32)CC1)c1ccc(O)c(-c2ccc(Cl)c(Cl)c2)c1 (stereo not drawn) | 93% | 86% | 0%
8 | Cc1cc2nc(-c3ccc(/C=C/C(=O)NC4CCN(Cc5ccccc5)CC4)cc3)[nH]c2cc1C | 98% | 89% | 18%
9 | CCCCc1cc(O)c2c(c1)OC(C)(C)C=C2C1=CCN(Cc2ccccc2)CC1 | 98% | 3% | 9%
10 | Cc1cccc2nc(-c3cccc(-c4ccc(CNCc5cnn(-c6ccccc6)n5)cc4)c3)[nH]c12.O=C(O)C(F)(F)F | 100% | 66% | 20%
11 | CCCCCN(C(=O)Nc1cc(C(F)(F)F)cc(C(F)(F)F)c1)C(C)c1nc2ccccc2c(=O)n1CC (stereo not drawn) | 100% | 100% | 0%
12 | O=C(NCCCCCN1CCC(c2c[nH]c3ccccc23)CC1)Nc1ccc(I)c(Cl)c1 | 99% | 5% | 88%
13 | CC(C)Cc1nc2nc(N)nc(N)c2cc1C(C)C | 96% | 3% | 67%
14 | Cc1cc(-c2nc3cc(C(=N)N)ccc3[nH]2)c(C)cc1-c1nc2cc(C(=N)N)ccc2[nH]1.Cl | 96% | 97% | 0%
15 | CCCCCn1c(Sc2ccc(C#N)c([N+](=O)[O-])c2)nnc1-c1cc(OC)cc(OC)c1 | 93% | 24% | 17%
16 | Cc1[nH]c(C)c(-c2ccc(-c3cccc(OC(F)(F)F)c3)nc2)c(=O)c1Cl | 98% | 97% | 30%
17 | N#Cc1cccc(C(=O)NC2CCN(CCCCCNC(=O)/C=C/c3ccc(Cl)c(Cl)c3)CC2)c1 | 100% | 0% | 11%
18 | Oc1c(C(Nc2nc3ccccc3s2)c2ccc(OC(F)F)cc2)ccc2cccnc12 (stereo not drawn) | 92% | 85% | 62%
19 | COc1ccc(NC(=O)[C@H](Cc2ccccc2)Nc2cc(C)nc(NCCc3ccc(F)cc3)n2)cc1.O=C(O)C(F)(F)F | 100% | 82% | 17%
20 | CC(=Nc1ccc(Cl)c(Cl)c1)N(C)C.Cl | 98% | 0% | 0%
21 | Cc1ccc2cc(NCCCCCCCCON3C(N)=NC(N)=NC34CCCCC4)ccc2n1 | 92% | 80% | 15%

Row | SMILES | Inhibition (Plasmodium falciparum [1]) | Inhibition (Plasmodium falciparum [2]) | Inhibition (HepG2)
22 | COc1cc(N(C)Cc2cnc3nc(N)nc(N)c3n2)cc(OC)c1OC | 95% | 2% | 32%
23 | CCCCN1CCN(c2cc(NS(=O)(=O)c3ccc(C(=O)Nc4ccc(C(F)(F)F)cc4)cc3)ccc2OC)CC1.O=C(O)C(F)(F)F | 99% | 20% | 17%
24 | COCc1cccc(-c2cc(-c3ccc(S(C)(=O)=O)cc3)cnc2N)c1 | 98% | 88% | 10%
25 | CCN(CC)Cc1cc(Nc2c3ccc(Cl)cc3nc3cccc(OC)c23)ccc1O.Cl | 100% | 98% | 8%
26 | CS(=O)(=O)Nc1ccc2[nH]cc(C3CCN(CCCCCNC(=O)/C=C/c4ccc(Cl)c(Cl)c4)CC3)c2c1 | 100% | 0% | 1%
27 | CCN(CC)CCN(Cc1ccc(-c2ccc(C(F)(F)F)cc2)cc1)C(=O)Cn1c(CCc2ccccc2F)nc(=O)c2ccccc21.O=C(O)C(O)C(O)C(=O)O | 95% | 54% | 39%
28 | CN(Cc1ccc(-c2ccc(C(F)(F)F)cc2)cc1)C(=O)Cn1c(CCc2cccc(F)c2F)nc(=O)c2ccc(N3CCN(CCN4CCCCC4)CC3)nc21.O=C(O)C(O)C(O)C(=O)O | 100% | 100% | 100%
29 | Cc1cc(NCCCOc2ccc(Cl)cc2)nc(NCc2ccccc2)n1.Cl | 95% | 20% | 45%
30 | COc1ccc2ccccc2c1CCCCN1CCN(CC(c2ccc(F)cc2)N2CCC(N3CCCC3)CC2)CC1.O=C(O)C(F)(F)F (stereo not drawn) | 99% | 73% | 74%
31 | CC(CN(C)C)C(=O)Nc1cccc(-c2cccc(-c3nc4cc(F)ccc4[nH]3)c2)c1 (stereo not drawn) | 100% | 94% | 29%
32 | CC1c2cccc(O)c2CCN1CCc1ccc(Cl)c(Cl)c1.Cl (stereo not drawn) | 100% | 99% | 18%
33 | CCN(CC)CCOc1ccc(NC(=O)c2oc3ccccc3c2C=Cc2ccccc2)cc1.O=C(O)/C=C/C(=O)O | 98% | 54% | 51%
34 | Cl.Fc1cc(Cl)ccc1Nc1ccnc(Nc2ccc3cn[nH]c3c2)n1 | 97% | 56% | 8%
35 | COc1ccc(C(=O)Nc2cc(Br)c3c(c2)CNCC3)cc1C(F)(F)F.Cl | 90% | 4% | 13%
36 | Cl.O=C(NC1CCC(CCN2Cc3ccc(Br)cc3C2)CC1)c1cccc(-c2cccnc2)c1 (stereo not drawn) | 99% | 73% | 14%
37 | O=C(/C=C/c1ccc(Cl)c(Cl)c1)NCCCCN1CCCN(C(=O)Nc2ccc(C(F)(F)F)cc2)CC1 | 94% | 0% | 35%
38 | CC(C)Oc1cc2c(cc1NS(=O)(=O)c1ccc(-c3cccs3)cc1)CCN(C)CC2.Cl | 88% | 9% | 9%
39 | COc1cc(Nc2nccc(NCC(O)c3ccc(C(F)(F)F)cc3)n2)cc(OC)c1OC (stereo not drawn) | 91% | 14% | 45%
40 | CN(C)CCOc1cc(NC(=O)Nc2ccc(-c3ccncc3)c3ccccc23)ccc1I | 97% | 46% | 35%
41 | COc1cc(C(F)(F)F)c2cc(CNCCCNc3nc4ccccc4[nH]3)[nH]c2c1 | 100% | 0% | 60%
42 | O=C(NCCCN1CCCCC1)c1cccc(Nc2nccc(Nc3ccc(Oc4ccccc4)cc3)n2)c1 | 96% | 12% | 47%

Row | SMILES | Inhibition (Plasmodium falciparum [1]) | Inhibition (Plasmodium falciparum [2]) | Inhibition (HepG2)
43 | O=C(O)C(F)(F)F.c1cc(CN2CCN(CCN3CCOCC3)CC2)cc(-c2cccc(-c3nc4ccccc4[nH]3)c2)c1 | 100% | 100% | 29%
44 | CCOC(=O)CCCc1cc(NC2CCN(C)CC2)nc(Nc2ccc(C)cc2)n1 | 90% | 12% | 35%
45 | Cc1cc(CNCCCCCCNCc2ccc(Cl)cc2)ccc1O | 96% | 0% | 23%
46 | Clc1ccc2c(NCCc3ccccn3)ccnc2c1 | 92% | 72% | 13%
47 | O=C(NCc1ccco1)c1ccc(CN2CCN(C(c3ccccc3)c3ccccc3)CC2)cc1 | 96% | 92% | 6%
48 | COc1ccc(-c2nonc2NC(=O)c2cccc(Cl)c2)cc1OC | 98% | 63% | 41%
49 | N#Cc1ccc(-c2ccc(C(=O)NCCCCN3CCC(c4nc5ccccc5[nH]4)CC3)cc2)cc1 | 92% | 13% | 43%
50 | Cc1ccc2cc(NC(=O)CCCCCCCON3C(N)=NC(N)=NC34CCCCC4)ccc2n1.O=C(O)C(F)(F)F | 98% | 86% | 6%
51 | Cc1cccc2nc(-c3cccc(-c4ccc(NC(=O)Nc5ccc(Cl)c(Cl)c5)cc4)c3)[nH]c12 | 100% | 83% | 53%
52 | CCCCCN1CCCN(Cc2cccc(NC(=O)c3ccc(Cl)c(Cl)c3)c2)CC1.O=C(O)C(F)(F)F | 89% | 28% | 30%
53 | O=C(NC1CC1c1ccccc1)N(CCCn1ccnc1)Cc1csc(-c2ccc(CNCc3ccccc3)cc2)n1.O=C(O)C(F)(F)F (stereo not drawn) | 96% | 20% | 6%
54 | O=C(/C=C/c1ccc(Cl)c(Cl)c1)NCCCCCN1CCC(NC(=O)Nc2cc(Cl)cc(Cl)c2)CC1 | 94% | 5% | 98%
55 | COc1ccc(C(=O)Nc2ccc(-c3ccc([N+](=O)[O-])cc3)cc2)cc1CCCN(C)C.Cl | 98% | 9% | 20%
56 | Cl.Cl.N=C(N)c1cccc(-c2cc(-c3cccc(C(=N)N)c3)on2)c1 | 96% | 78% | 8%
57 | O=C(O)C(F)(F)F.c1ccc(CN2CCC(NCc3ccc(-c4ccc(CNCc5cccnc5)cn4)cc3)CC2)cc1 | 97% | 13% | 0%
58 | CCc1cn2c3c(cc(C(=O)N[C@@H](Cc4ccccc4)[C@H](O)CNCc4cccc(C)c4)cc13)N(C)S(=O)(=O)CC2.O=CO | 96% | 98% | 5%
59 | COc1c(Br)cc(Br)cc1-c1ccc(CN2C3CCCC2CCC3)[nH]1.Cl | 88% | 83% | 42%
60 | CCOc1ccccc1C1CCN(CCCCNC(=O)c2ccc(NC(=O)c3ccc(Cl)cc3)cc2)CC1 | 95% | 27% | 13%
61 | COCCn1c(SC(C)C(=O)Nc2cc(C(F)(F)F)ccc2Cl)nc2ccccc2c1=O (stereo not drawn) | 97% | 95% | 8%
